# According to paper PMC5540273 (PLoS ONE, 2017):
# Values joined by “and” are separate entries in the source; they are usually repeats but may differ in a detail not shown here. Equal entries are not always repeated. Where two headings read alike, the source gives them in different places.
# What was measured:
# CHEK2 = settings: concentration: 1 μM, replicates: in singlicate; n = 1
# CIT = settings: n = 1
# CLK1 = settings: n = 1
# CLK2 = settings: concentration: 1 μM, replicates: in singlicate; n = 1
# CLK3 = settings: n = 1
# CLK4 = settings: n = 1
# CSF1R-autoinhibited = settings: concentration: 1 μM, replicates: in singlicate; n = 1
# CSF1R = settings: n = 1
# CSK = settings: n = 1
# CSNK1A1L = settings: n = 1
# CSNK1A1 = settings: concentration: 1 μM, replicates: in singlicate; n = 1
# CSNK1D = settings: n = 1
# CSNK1E = settings: n = 1
# CSNK1G1 = settings: n = 1
# CSNK1G2 = settings: concentration: 1 μM, replicates: in singlicate; n = 1
# CSNK1G3 = settings: n = 1
# CSNK2A1 = settings: n = 1
# CSNK2A2 = settings: n = 1
# CTK = test system: T1, CTK; settings: concentration: 1 μM, replicates: in singlicate; n = 1
# T1 construct: gene MATK
# DAPK1 = settings: n = 1
# [1] = concentration: 1 μM, replicates: in singlicate
# [2] = concentration: 1 μM,replicates: in singlicate, 1 µM
# 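Further: KINOMEscan kinase panel screen.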
smiles,measurement,setting,value
Cn1cncc1-c1ccc2ncnc(Nc3ccc(OCc4ccccc4)cc3)c2c1 [GW320571],%Inh,CHEK2,0%
same,%Inh,CIT; [1],6%
same,%Inh,CLK1; [1],23%
same,%Inh,CLK2,57%
same,%Inh,CLK3; [1],100%
same,%Inh,CLK4; [1],32%
same,%Inh,CSF1R-autoinhibited,0%
same,%Inh,CSF1R; [1],0%
same,%Inh,CSK; [1],0%
same,%Inh,CSNK1A1L; [1],22%
same,%Inh,CSNK1A1,0%
same,%Inh,CSNK1D; [1],20%
same,%Inh,CSNK1E; [1],99.4%
same,%Inh,CSNK1G1; [1],0%
same,%Inh,CSNK1G2,15%
same,%Inh,CSNK1G3; [1],19%
same,%Inh,CSNK2A1; [1],26%
same,%Inh,CSNK2A2; [1],15%
same,%Inh,CTK,0%
same,%Inh,DAPK1; [1],0%
Fc1cccc(COc2nnc(-c3ccc4c(c3)CCO4)o2)c1,%Inh,CHEK2,10%
same,%Inh,CIT; [1],0%
same,%Inh,CLK1; [1],32%
same,%Inh,CLK2,13%
same,%Inh,CLK3; [1],0%
same,%Inh,CLK4; [1],53%
same,%Inh,CSF1R-autoinhibited,0%
same,%Inh,CSF1R; [1],11%
same,%Inh,CSK; [1],0%
same,%Inh,CSNK1A1L; [1],12%
same,%Inh,CSNK1A1,0%
same,%Inh,CSNK1D; [1],0%
same,%Inh,CSNK1E; [1],0%
same,%Inh,CSNK1G1; [1],10%
same,%Inh,CSNK1G2,4%
same,%Inh,CSNK1G3; [1],0%
same,%Inh,CSNK2A1; [1],42%
same,%Inh,CSNK2A2; [1],60%
same,%Inh,CTK,0%
same,%Inh,DAPK1; [1],24%
COc1cc2ncnc(Nc3ccc4nc(-c5ccccc5)[nH]c4c3)c2cc1OC.Cl [GW282450],%Inh,CHEK2,26%
same,%Inh,CIT; [1],59%
same,%Inh,CLK1; [1],14%
same,%Inh,CLK2,0%
same,%Inh,CLK3; [1],12%
same,%Inh,CLK4; [1],3%
same,%Inh,CSF1R-autoinhibited,0%
same,%Inh,CSF1R; [1],3%
same,%Inh,CSK; [1],10%
same,%Inh,CSNK1A1L; [1],0%
same,%Inh,CSNK1A1,0%
same,%Inh,CSNK1D; [1],6%
same,%Inh,CSNK1E; [1],24%
same,%Inh,CSNK1G1; [1],15%
same,%Inh,CSNK1G2,0%
same,%Inh,CSNK1G3; [1],17%
same,%Inh,CSNK2A1; [1],5%
same,%Inh,CSNK2A2; [1],98.4%
same,%Inh,CTK,0%
same,%Inh,DAPK1; [1],1%
CSc1nn2c(=O)cc(N3CCOCC3)nc2n1Cc1cccc(C(F)(F)F)c1C [GSK2363608],%Inh,CHEK2,0%
same,%Inh,CIT; [2],23% and 2%
same,%Inh,CLK1; [2],43% and 31%
same,%Inh,CLK2,0%
same,%Inh,CLK3; [2],0% and 6%
same,%Inh,CLK4; [2],17% and 0%
same,%Inh,CSF1R-autoinhibited,0%
same,%Inh,CSF1R; [2],23% and 9%
same,%Inh,CSK; [2],11% and 0%
same,%Inh,CSNK1A1L; [2],8% and 7%
same,%Inh,CSNK1A1,0%
same,%Inh,CSNK1D; [2],27% and 8%
same,%Inh,CSNK1E; [2],25% and 19%
same,%Inh,CSNK1G1; [2],100% and 4%
same,%Inh,CSNK1G2,0%
same,%Inh,CSNK1G3; [2],41% and 20%
same,%Inh,CSNK2A1; [2],7% and 0%
same,%Inh,CSNK2A2; [2],7% and 0%
same,%Inh,CTK,0%
same,%Inh,DAPK1; [2],3% and 0%
Cc1cccc(-c2nc(C)cc(Nc3ccncc3)n2)n1 [GSK257997],%Inh,CHEK2,0%
same,%Inh,CIT; [1],23%
same,%Inh,CLK1; [1],13%
same,%Inh,CLK2,9%
same,%Inh,CLK3; [1],15%
same,%Inh,CLK4; [1],9%
same,%Inh,CSF1R-autoinhibited,0%
same,%Inh,CSF1R; [1],0%
same,%Inh,CSK; [1],0%
same,%Inh,CSNK1A1L; [1],7%
same,%Inh,CSNK1A1,0%
same,%Inh,CSNK1D; [1],43%
same,%Inh,CSNK1E; [1],42%
same,%Inh,CSNK1G1; [1],13%
same,%Inh,CSNK1G2,0%
same,%Inh,CSNK1G3; [1],10%
same,%Inh,CSNK2A1; [1],2%
same,%Inh,CSNK2A2; [1],22%
same,%Inh,CTK,0%
same,%Inh,DAPK1; [1],9%
Cc1c(O)cccc1Nc1ccnc2ccc(C(F)(F)F)cc12.Cl [GW466413],%Inh,CHEK2,0%
same,%Inh,CIT; [1],42%
same,%Inh,CLK1; [1],22%
same,%Inh,CLK2,14%
same,%Inh,CLK3; [1],0%
same,%Inh,CLK4; [1],38%
same,%Inh,CSF1R-autoinhibited,0%
same,%Inh,CSF1R; [1],0%
same,%Inh,CSK; [1],0%
same,%Inh,CSNK1A1L; [1],3%
same,%Inh,CSNK1A1,0%
same,%Inh,CSNK1D; [1],0%
same,%Inh,CSNK1E; [1],22%
same,%Inh,CSNK1G1; [1],0%
same,%Inh,CSNK1G2,0%
same,%Inh,CSNK1G3; [1],0%
same,%Inh,CSNK2A1; [1],0%
same,%Inh,CSNK2A2; [1],0%
same,%Inh,CTK,0%
same,%Inh,DAPK1; [1],0%
Cc1cccc(-c2nc(Nc3ccc4[nH]ncc4c3)c3ccccc3n2)n1 [GW857175],%Inh,CHEK2,0%
same,%Inh,CIT; [1],9%
same,%Inh,CLK1; [1],33%
same,%Inh,CLK2,14%
same,%Inh,CLK3; [1],4%
same,%Inh,CLK4; [1],12%
same,%Inh,CSF1R-autoinhibited,33%
same,%Inh,CSF1R; [1],7%
same,%Inh,CSK; [1],0%
same,%Inh,CSNK1A1L; [1],0%
same,%Inh,CSNK1A1,0%
same,%Inh,CSNK1D; [1],28%
same,%Inh,CSNK1E; [1],28%
same,%Inh,CSNK1G1; [1],15%
same,%Inh,CSNK1G2,0%
same,%Inh,CSNK1G3; [1],18%
same,%Inh,CSNK2A1; [1],94%
same,%Inh,CTK,18%
same,%Inh,DAPK1; [1],10%
O=C(O)COc1ncnc2cc(-c3ccc4[nH]ncc4c3)sc12,%Inh,CHEK2,1%
same,%Inh,CIT; [1],8%
same,%Inh,CLK1; [1],76%
same,%Inh,CLK2,43%
same,%Inh,CLK3; [1],0%
same,%Inh,CLK4; [1],79%
same,%Inh,CSF1R-autoinhibited,0%
same,%Inh,CSF1R; [1],0%
same,%Inh,CSK; [1],0%
same,%Inh,CSNK1A1L; [1],0%
same,%Inh,CSNK1A1,33%
same,%Inh,CSNK1D; [1],0%
same,%Inh,CSNK1E; [1],0%
same,%Inh,CSNK1G1; [1],17%
same,%Inh,CSNK1G2,10%
same,%Inh,CSNK1G3; [1],34%
same,%Inh,CSNK2A1; [1],37%
same,%Inh,CSNK2A2; [1],20%
same,%Inh,CTK,14%
same,%Inh,DAPK1; [1],17%
